Bioassay records deposited in PubChem BioAssay by several laboratories.
NLRP3 yeast inh: NALP3 inflammasome inhibitors in reconstituted yeast, primary screen, luminescence, uHTS. Yeast reconstituted NLRP3/ASC/caspase-1, beta-gal luminescence, 24 h. inhibition, % at 10 µM. hit rate 0.39% among 330,000. AID 2825, 2010;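 active = inhibition of 50% or more; inactive = inhibition below 50%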;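 note: plate controls were induced DMSO wells for no effect and uninduced yeast grown without galactose for full effect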
SKKanGAS inh: S. pyogenes SKKanGAS growth inhibitors in kanamycin, primary screen, streptokinase expression inhibitor project, SKKanGAS strain, BacTiter-Glo luminescence; 6 h; inhibition, % at 7.5 µM; hit rate 1.3% among 300,000; AID 1662, 2009;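 active = mean replicate score, as percent of positive control median, at least 50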;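 note: strain carries kanamycin resistance gene driven by streptokinase promoter and grows in 40 µg/ml kanamycin; loss of luminescence reflects streptokinase promoter inhibition or plain growth inhibition; 0% = median of DMSO wells and 100% = positive control at its reference dose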
tim23-1 inh: growth inhibitors of tim23-1 mutant yeast, primary screen, luminescence, uHTS; S. cerevisiae tim23-1 growth, BacTiter-Glo luminescence, 24 h; hit rate 1.3% among 330,000; inhibition, % at 20 µM;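 active = growth inhibition of the mutant yeast at or above 50%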;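 note: temperature-sensitive mutant grown at 25 °C; plate controls were DMSO-treated mutant yeast for no effect and medium wells lacking yeast for full effect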
tim10-1 inh: growth inhibitors of tim10-1 mutant yeast, primary screen, luminescence, uHTS. S. cerevisiae tim10-1 ts strain growth, BacTiter-Glo, 24 h. inhibition, % at 20 µM. hit rate 2.2% among 330,000. AID 463190, 2010;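 active = inhibition of at least 40%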;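 note: mutant grown at 25 °C; 0% = DMSO wells with yeast and 100% = wells holding no yeast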
TIM10 inh: growth inhibitors of isogenic TIM10 control yeast, primary screen, counter-screen for tim10-1 yeast inhibitor project, luminescence, uHTS; S. cerevisiae TIM10 strain growth, BacTiter-Glo luminescence, 24 h; inhibition, % at 10 µM; hit rate 1.4% among 330,000;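 active = inhibition of 40% or more at the single tested concentration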;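 note: wild-type TIM10 isogenic control strain grown at permissive 25 °C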
Starred values were filed as active, the others as inactive; . = not tested or not shown. This is a sample that favours compounds with a hit; in the whole collection about 4.6% have one here.

SMILES	NLRP3 yeast inh	SKKanGAS inh	tim23-1 inh	tim10-1 inh	TIM10 inh
CC(=O)Nc1cccc(NC(=O)CSc2nc(=O)n(Cc3ccncc3)c3c2CCC3)c1	3	-2	-1	3	-9
CC(=O)OCC1=C(C(=O)O)N2C(=O)C(NC(=O)CCn3nc(C(F)(F)F)c(Br)c3C3CC3)C2SC1 (configuration not stated)	10	110*	13	4	-2
O=S(=O)(Nc1ccc(N2CCCCC2)cc1)c1cccs1	-6	-7	21	15	5
CCCn1c(N)c(C(=O)CSc2ncnc3sccc23)c(=O)n(C)c1=O	16	.	-2	6	-5
COc1ccc(C(=O)Nc2cccc(-c3ccc(N4CCOCC4)nn3)c2)cc1	8	52*	17	15	2
COc1cccc(NC(=O)COC(=O)C2CCCCC2)c1	22	.	18	5	5
COc1ccc(NC(=S)N2CCC(c3ccccc3)C2)cc1 (configuration not stated)	3	1	28	36	8
COc1ccccc1CN1CCCC(CN(CCN(C)C)C(=O)c2ccc(C)cc2)C1 (configuration not stated)	23	-2	0	3	-2
Cc1ccc(O)c(C(=O)CC(=O)c2ccccc2Cl)c1	25	81*	38	23	14
CCOC(=O)c1cnc(-n2nc(C)cc2C)nc1NNc1nc(C)cc(C)n1	4	80*	-1	21	-16
Cc1ccc(CNC(=O)c2ccc3c(=O)[nH]c4c(C(=O)NCC5CCCO5)sc(=S)n4c3c2)cc1 (configuration not stated)	8	56*	10	27	-4
O=C(O)COc1ccc(/C=N/Nc2nc(Nc3ccccc3)nc(N3CCCCC3)n2)cc1	6	57*	17	29	19
Cc1ccc(-n2c(SCC(=O)Nc3ccc4c5c(cccc35)CC4)nc(O)cc2=O)cc1	15	52*	18	33	6
CCOC(=O)c1cnc(-n2nc(C)cc2C)nc1NNc1nc(-c2ccccc2)cc(-c2ccccc2)n1	4	105*	20	20	11
NS(=O)(=O)c1ccc(N2N=C(c3ccccc3)CC2c2ccc(F)cc2)cc1 (configuration not stated)	8	64*	18	26	8
O=C(NCc1ccccc1Cl)c1cc2ccccc2oc1=O	15	4	20	14	0
Cc1nn(C)cc1C(=O)Nc1cc(Oc2ccc(Cl)cc2)cc([N+](=O)[O-])c1	16	-8	17	24	30
Cn1c(Oc2ccccc2NCc2cc(Br)ccc2O)cc(=O)n(C)c1=O	9	59*	23	18	3
N#Cc1c(-c2ccccc2)c(-c2ccccc2)nn(CC(=O)NNC(=O)Nc2ccc(Cl)c(Cl)c2)c1=O	11	62*	19	23	14
CCOC(=O)/C(=C\c1ccccc1)NC(=O)c1ccccc1	-18	-8	21	31	22
CC(C)C(NS(=O)(=O)c1cccc2nsnc12)C(=O)NC1CCCCC1C (configuration not stated)	-7	-7	3	17	12
Cc1c(CNC(=O)C2CCC(=O)N(CCc3ccccc3)C2)cnn1C (configuration not stated)	9	9	-10	3	0
Cc1cc(C)cc(CC(Cc2nc3ccccc3[nH]2)c2nc3ccccc3[nH]2)c1 (configuration not stated)	15	57*	2	-15	-24
CC(c1ccccc1)N1C(=O)c2ccc(C(=O)Nc3ccc(Br)cc3C(=O)O)cc2C1=O (configuration not stated)	-2	53*	30	16	7
Cc1nc2ccccc2c(=O)n1/N=C/c1ccccn1	8	2	10	11	-1
SMILES	NLRP3 yeast inh	SKKanGAS inh	tim23-1 inh	tim10-1 inh	TIM10 inh
CCc1cc2c(=O)[nH]c(-c3ccccn3)nc2s1	41	55*	-136	10	18
Cc1ccc2cc(CN(Cc3cccs3)C(=O)c3ccco3)c3nnnn3c2c1C	12	63*	29	14	25
CC(=O)OCC1=C(C(=O)O)N2C(=O)C(NC(=O)COc3ccc(F)cc3)C2SC1 (configuration not stated)	4	.	-2	-13	6
CC(=O)c1ccc(OCCCC(=O)N(CCC2=CCCCC2)c2c(N)n(Cc3ccccc3)c(=O)[nH]c2=O)cc1	4	8	12	12	17
S=C1NC[C@H](CC2CCCCC2)N1CCCCC1CCCCC1	13	76*	23	20	-32
CC(C)c1ccc(OCC(=O)NNC(=S)NC(=O)c2ccco2)c(Br)c1	38	117*	14	17	15
C=CCn1c(=O)c(CCC(=O)Nc2ccc(N3CCOCC3)cc2)nc2cc(C(F)(F)F)ccc21	30	-1	-5	7	16
O=C(Nc1ccc(-c2csc(Nc3cccc(C(F)(F)F)c3)n2)cc1)c1ccccc1	22	84*	8	3	12
